Among the test systems are DU-145 prostate; K-562 leukemia; MALME-3M melanoma; MDA-MB-231 breast; RXF 393 renal; SF-268 CNS; SF-295 CNS; SF-539 CNS; UACC-257 melanoma; M14 melanoma; HCT-15 colon; HT29 colon; SNB-75 CNS; SNB-19 CNS; U251 CNS; PC-3 prostate; SK-MEL-5 melanoma; UACC-62 melanoma; LOX IMVI melanoma; SK-MEL-28 melanoma.
Holding throughout (experiment): NCI-60 one-dose screen, 48 h (100 = growth as untreated, 0 = no growth, -100 = all killed)
Common to all, as to conditions: 10 µM unless noted

The structures appear in SMILES notation. About 83,000 compounds went through this panel and 20% of them were active in at least one assay; those are over-represented in the sample as a whole.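 Values shown are percent growth following 48 h exposure of cells in 96-well plates to a single concentration of compound; below 10 was considered active.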 Values without a mark were called inactive. Active and inactive are the calls of the source.

As for `COc1ccc2nc(NC(=O)c3cccnc3Nc3ccc(S(N)(=O)=O)cc3)sc2c1`, the growth in the assay on DU-145 prostate was 105%; in the assay with K-562 leukemia, 70.9%; in the assay on MALME-3M melanoma, 103%; with MDA-MB-231 breast, 106%; with RXF 393 renal it was 113%; with SF-268 CNS it was 82.6%. The growth in the assay with SF-295 CNS was 92.8%; with SF-539 CNS, 100%; in the assay on UACC-257 melanoma, 113%; in the assay with M14 melanoma, 113%; in the assay with HCT-15 colon, 94.2%; in the assay on HT29 colon it was 106%. In addition, the growth in the assay on SNB-75 CNS is 74.6%; with SNB-19 CNS it was 99.4%; with U251 CNS, 97.4%; in the assay with PC-3 prostate it was 71.6%; with SK-MEL-5 melanoma it was 89.4%; in the assay with UACC-62 melanoma, 82.5%. Further, the growth is 100% in the assay on LOX IMVI melanoma and 116% with SK-MEL-28 melanoma.
`O=C(Nc1ccc(-c2nc(-c3cccc(OCCN4CCOCC4)c3)c(-c3ccnc(Br)c3)[nH]2)cc1)c1ccccc1`: the growth was 55.6% in the assay with DU-145 prostate; 0.946% (active) in the assay on K-562 leukemia; -21% (active) with MALME-3M melanoma; 29.2% in the assay with MDA-MB-231 breast; -49.9% (active) in the assay with RXF 393 renal; 38.9% in the assay with SF-268 CNS. Also, the growth was -70.9% (active) in the assay on SF-295 CNS; -39.8% (active) in the assay on SF-539 CNS; -0.153% (active) in the assay with UACC-257 melanoma; 6.5% (active) in the assay with M14 melanoma; -7.78% (active) with HCT-15 colon; 1.79% (active) with HT29 colon. In addition, the growth in the assay with SNB-75 CNS is -37.3% (active); in the assay with SNB-19 CNS it was -0.968% (active); with U251 CNS, 8.84% (active); in the assay on PC-3 prostate, 18.3%; with SK-MEL-5 melanoma, -92.7% (active); in the assay on UACC-62 melanoma, -15.9% (active). Also, the growth in the assay on LOX IMVI melanoma is -58.8% (active); with SK-MEL-28 melanoma it was -29.5% (active).
In the case of `CCc1cccc2c3c(sc12)C(c1ccc(Cl)cc1)C(C#N)=C(N)O3` (stereo not given), the growth is 19.3% in the assay with DU-145 prostate; 6.13% (active) in the assay with K-562 leukemia; 54.6% in the assay with MALME-3M melanoma; 31.6% in the assay on MDA-MB-231 breast; -18.8% (active) with RXF 393 renal; 54.1% in the assay on SF-268 CNS. The growth in the assay with SF-295 CNS was 2.87% (active); with SF-539 CNS it was -15.4% (active); in the assay on UACC-257 melanoma, 80%; in the assay on M14 melanoma it was 5.36% (active); with HCT-15 colon, 13.8%; in the assay with HT29 colon, 6.86% (active). For the same molecule, the growth in the assay with SNB-75 CNS is -10.2% (active); in the assay with SNB-19 CNS, 27.1%; in the assay with U251 CNS, 24.7%; with PC-3 prostate, 7.23% (active); in the assay on SK-MEL-5 melanoma, 29%; in the assay on UACC-62 melanoma, 22.1%. Further, the values for the growth with LOX IMVI melanoma and with SK-MEL-28 melanoma were 26.6% and 63.4%, respectively.
For the molecule `C[C@H](C(=O)Nc1ccc(S(N)(=O)=O)cc1)S(=O)(=O)c1ccccc1`, the growth in the assay on DU-145 prostate is 108%; in the assay with K-562 leukemia, 106%; in the assay with MALME-3M melanoma it was 101%; in the assay with MDA-MB-231 breast, 114%; in the assay with RXF 393 renal, 88.1%; with SF-268 CNS, 102%. For the same molecule, the growth is 94.6% with SF-295 CNS; 102% in the assay on SF-539 CNS; 103% in the assay with UACC-257 melanoma; 104% in the assay with M14 melanoma; 98.1% in the assay with HCT-15 colon; 107% with HT29 colon. Also, the growth with SNB-75 CNS was 96.9%; in the assay on SNB-19 CNS, 95.5%; in the assay on U251 CNS, 97.5%; in the assay on PC-3 prostate it was 101%; with SK-MEL-5 melanoma it was 99.2%; with UACC-62 melanoma it was 102%. In addition, the growth in the assay with LOX IMVI melanoma is 98%; in the assay with SK-MEL-28 melanoma, 115%.
Turning to `COc1cc(CCC[P+](c2ccccc2)(c2ccccc2)c2ccccc2)c(OC)c2c1OCO2`, the growth with DU-145 prostate was 28.5%; with K-562 leukemia it was 14.4%; in the assay with MALME-3M melanoma, 3.07% (active); in the assay on MDA-MB-231 breast, -0.787% (active); in the assay on RXF 393 renal, 64.3%; in the assay on SF-268 CNS, 13%. The growth in the assay with SF-295 CNS is 66.9%; in the assay with SF-539 CNS, 46.9%; in the assay on UACC-257 melanoma it was 5.75% (active); in the assay on M14 melanoma, 17.4%; with HCT-15 colon, 93.1%; with HT29 colon, 47.2%. Further, the growth is 3.69% (active) in the assay with SNB-75 CNS; 15.2% with SNB-19 CNS; 11.5% with U251 CNS; 14.4% with PC-3 prostate; -48.9% (active) with SK-MEL-5 melanoma; 0.576% (active) in the assay with UACC-62 melanoma. The growth in the assay with LOX IMVI melanoma was 29.6%; in the assay on SK-MEL-28 melanoma, 32.1%.
On to `CCCCCCNC(=O)Oc1ccc(/C(=C(\C)c2ccc(Cl)cc2)c2ccc(OCCCN(C)C)cc2)cc1`, for which the growth in the assay on DU-145 prostate is 84.9%; in the assay with K-562 leukemia, -28.4% (active); in the assay on MALME-3M melanoma, 68.6%; in the assay on MDA-MB-231 breast it was 79.2%; in the assay on RXF 393 renal, 80.1%; in the assay on SF-268 CNS it was 77%. For the same molecule, the growth in the assay with SF-295 CNS was 97.5%; with SF-539 CNS, 87.9%; in the assay on UACC-257 melanoma, 60%; with M14 melanoma, 76.7%; in the assay with HCT-15 colon, 8.75% (active); in the assay on HT29 colon it was 0.63% (active). For the same molecule, the growth in the assay with SNB-75 CNS was 79.1%; in the assay on SNB-19 CNS, 79.8%; in the assay with U251 CNS it was 42%; in the assay with PC-3 prostate, 79.6%; in the assay on SK-MEL-5 melanoma, 86.2%; in the assay on UACC-62 melanoma, 96.9%. Further, the values for the growth with LOX IMVI melanoma and in the assay with SK-MEL-28 melanoma were 39.5% and 97.2%, respectively.
As to `COc1cccc2c(=O)c3c(sc12)c(NCCCN)nc1ccccc13`, the growth in the assay on DU-145 prostate was 33.1%; with K-562 leukemia, -7.71% (active); in the assay on MALME-3M melanoma, 90.9%; with MDA-MB-231 breast it was 10.3%; in the assay on RXF 393 renal, 61%; in the assay on SF-268 CNS, 61.4%. In addition, the growth in the assay with SF-295 CNS is 72.8%; with SF-539 CNS it was 56.1%; with UACC-257 melanoma it was 94.1%; in the assay on M14 melanoma it was 33.9%; with HCT-15 colon, 28.9%; in the assay on HT29 colon it was -29.3% (active). Further, the growth with SNB-75 CNS is 58.2%; in the assay with SNB-19 CNS it was 51%; with U251 CNS, 39.5%; in the assay with PC-3 prostate it was 55.9%; with SK-MEL-5 melanoma, 85.9%; in the assay on UACC-62 melanoma, 88.3%. For the same molecule, the growth was -81.7% (active) in the assay with LOX IMVI melanoma and 91.4% with SK-MEL-28 melanoma.
Turning to `COc1cc2oc(-c3ccc(O)cc3)cc(=O)c2c(O)c1-c1c(OC)cc(O)c2c(=O)cc(-c3ccc(O)cc3)oc12`, the growth in the assay on DU-145 prostate is 53.5%; in the assay on K-562 leukemia, 44.5%; with MALME-3M melanoma, 63.2%; with MDA-MB-231 breast it was 48.5%; in the assay with RXF 393 renal, -44.1% (active); in the assay on SF-268 CNS, 12.8%. Further, the growth with SF-295 CNS was 67.1%; with SF-539 CNS, 18%; with UACC-257 melanoma, 91.5%; with M14 melanoma, 28%; in the assay with HCT-15 colon, 30.4%; in the assay on HT29 colon, 12.1%. Also, the growth was -2.61% (active) with SNB-75 CNS; 17.8% in the assay on SNB-19 CNS; 19.2% in the assay with U251 CNS; 72.3% in the assay on PC-3 prostate; -49.5% (active) with SK-MEL-5 melanoma; -26.3% (active) with UACC-62 melanoma. The growth was 18.2% with LOX IMVI melanoma and 18.3% in the assay with SK-MEL-28 melanoma.

The values are drawn from PubChem BioAssay (NCI).
